PvdQ inh: P. aeruginosa PvdQ acylase inhibition. inhibition, % at 10 µM. purified PvdQ acylase, fluorescence plate reader. actives 0.063% (n = 340,000); in the data active = inhibition above about 30%, passing the limit was not always enough;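 note: 0% = vehicle neutral wells and 100% = reference inhibitor wells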
CFTR F508del cor: CFTR F508del correction in bronchial cells; CFBE cells, YFP halide quenching; stimulated with forskolin plus potentiator P3; % fluorescence drop versus neutral controls; activity (quench increase), % at 7.58 µM; AID 720511; actives 0.36% (n = 350,000);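 active = mean added fluorescence quench of at least 8% versus neutral control, with both replicates also reaching 8%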;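 note: cells transiently co-express mutant CFTR-F508del with the halide-sensitive YFP; corrector assay measuring rescue of mutant channel to the surface after 24 h compound exposure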
ARNT-TACC3 inh: ARNT/TACC3 interaction disruption; actives 0.66% (n = 390,000); Q9Y6A5; AlphaScreen His-ARNT PAS-B/GST-TACC3 binding, luminescence; TACC3 fragment carries E629A point mutation; AID 623870; inhibition, % at 9.99 µM;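 active = mean inhibition of replicates at least 50% and at least half of replicates each reaching 50%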;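 note: 0% = complete ARNT plus TACC3 wells and 100% = ARNT alone without TACC3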
ERAP1 HTS inh: inhibitors of human ERAP1 aminopeptidase; Q9NZ08; recombinant ERAP1, Leu-AMC fluorescence, 60 min; inhibition, % at 10.7 µM; actives 0.15% (n = 340,000); AID 652197;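 active = mean replicate inhibition of at least 30%, or all replicates individually reaching that 30% level; inactive = mean below 30% and not every replicate reaching it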;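 note: 0% = neutral control wells and 100% = L-leucinethiol positive control wells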
Target sequence (Q9NZ08 whole entry, looked up): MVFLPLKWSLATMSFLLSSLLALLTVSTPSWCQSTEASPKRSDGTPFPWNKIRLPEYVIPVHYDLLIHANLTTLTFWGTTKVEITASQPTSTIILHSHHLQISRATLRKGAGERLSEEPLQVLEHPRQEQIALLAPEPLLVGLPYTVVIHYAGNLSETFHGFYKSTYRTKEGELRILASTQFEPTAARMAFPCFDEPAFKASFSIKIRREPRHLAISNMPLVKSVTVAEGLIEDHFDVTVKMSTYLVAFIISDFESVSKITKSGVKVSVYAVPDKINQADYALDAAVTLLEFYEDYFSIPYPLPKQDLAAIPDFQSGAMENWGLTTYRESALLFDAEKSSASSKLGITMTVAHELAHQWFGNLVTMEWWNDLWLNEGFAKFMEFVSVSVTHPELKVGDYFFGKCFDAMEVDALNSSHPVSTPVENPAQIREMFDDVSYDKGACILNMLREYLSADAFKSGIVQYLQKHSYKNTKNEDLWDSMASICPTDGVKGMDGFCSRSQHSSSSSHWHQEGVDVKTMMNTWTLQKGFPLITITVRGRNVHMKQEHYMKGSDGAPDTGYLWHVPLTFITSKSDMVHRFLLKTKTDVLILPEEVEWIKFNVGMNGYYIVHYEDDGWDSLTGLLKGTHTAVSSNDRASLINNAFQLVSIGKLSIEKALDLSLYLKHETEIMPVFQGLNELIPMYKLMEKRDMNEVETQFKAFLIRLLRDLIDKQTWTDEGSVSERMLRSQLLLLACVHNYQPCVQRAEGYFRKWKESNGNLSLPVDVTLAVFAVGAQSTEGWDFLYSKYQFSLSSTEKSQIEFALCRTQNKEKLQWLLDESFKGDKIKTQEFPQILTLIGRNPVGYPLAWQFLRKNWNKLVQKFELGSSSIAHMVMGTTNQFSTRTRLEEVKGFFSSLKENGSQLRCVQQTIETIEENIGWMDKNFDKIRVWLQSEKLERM
Ecoli rRNA inh: selective bacterial rRNA inhibition in E. coli | actives 1.6% (n = 350,000) | E. coli WT GFP vs humanized-ribosome RFP mutants, fluorescence, 24 h; active compounds read low; DMSO median 0, no signal -100 | GFP signal change (wild-type ribosome), % (concentration not given with the values) | AID 720706;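 active = significant combined selectivity score with lowered wild-type GFP, culture density cut under 30%, mutant RFP and density less affected; inactive = any of these conditions unmet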
Active calls of the source: *; . = not tested or not shown. An excerpt weighted towards active compounds, which were near 2.1% of everything screened.

SMILES	PvdQ inh	CFTR F508del cor	ARNT-TACC3 inh	ERAP1 HTS inh	Ecoli rRNA inh
COc1ccc(S(=O)(=O)Nc2ccc3c(c2)C(=O)N([C@@H](C)CO)C[C@H](C)[C@@H](CN(C)Cc2ccc(-c4ccccc4)cc2)O3)cc1	.	1	-4	2	0
COc1ccc(C(=O)NNS(=O)(=O)c2ccc(OC)cc2)cc1	-16	-2	-22	1	1
CCOc1ccccc1OCCCC(=O)N1CCN(S(=O)(=O)c2ccc(Cl)cc2)CC1	-16	1	-2	-1	-11
C=CCC1(O)C(=O)N2C(=C1C(=O)OCC)c1ccc3ccccc3c1CC2(C)C (stereo not given)	7	.	4	.	.
C[C@H]1CN([C@@H](C)CO)C(=O)c2cccc(NC(=O)C3CCOCC3)c2O[C@H]1CN(C)S(=O)(=O)c1ccccc1	.	1	-3	1	2
Cc1ccc(SCCNC(=O)/C=C/c2ccccc2Cl)cc1	4	-1	-4	-3	-24*
CNC[C@H]1Oc2c(NC(=O)Nc3ccc4c(c3)OCO4)cccc2C(=O)N([C@@H](C)CO)C[C@H]1C	.	1	3	-2	6
c1ccc(CNc2c3ccccc3nc3ccccc23)cc1	-6	11*	1	-3	-14
CC(C)NC(=O)N(C)C[C@@H]1Oc2ccc(N(C)C)cc2CC(=O)N([C@H](C)CO)C[C@H]1C	.	1	48*	3	2
C[C@H](CO)N1C[C@H](C)[C@@H](CN(C)C)Oc2cc(C#Cc3ccccc3F)ccc2S1(=O)=O	.	-2	1	0	2
Cc1[nH]n(-c2ccccc2)c(=O)c1C(c1cccc([N+](=O)[O-])c1O)c1c(C)[nH]n(-c2ccccc2)c1=O	4	-1	1	-2	-10
NC(=O)NC(c1ccccc1)c1ccccc1F (stereo not given)	-9	.	-5	.	.
COc1ccccc1NS(=O)(=O)c1cc(N/C(=N/S(=O)(=O)c2ccccc2)c2ccc(F)cc2)ccc1Cl	.	0	.	3	-10
Cc1ccc(SCc2noc(C(=O)NCC3CCCO3)c2C(=O)O)cc1C (stereo not given)	-9	1	-1	0	-24*
COc1ccccc1NC(=S)NNC(=O)c1nn(C)c(C)c1Cl	-7	.	36	.	.
CC(C)C(=O)N1CCN(c2nc3ccc(Cl)cc3s2)CC1	-22	1	-13	0	-35*
C[C@@H]1CCCCO[C@H](CN(C)Cc2ccncc2)[C@H](C)CN([C@H](C)CO)C(=O)c2cc(NC(=O)CCC(F)(F)F)ccc2O1	.	-1	-19	3	0
O=C(c1cccc([N+](=O)[O-])c1)N1CC2C3C=CC(C3)C2C1 (stereo not given)	43*	3	1	-3	9
CCOC(=O)c1ccc(NC(=O)c2cccc(C)c2[N+](=O)[O-])cc1	6	2	.	-3	-3
COc1ccc2c(c1)[N+](C)(C)C(C)(C)C=C2C	-14	2	-2	45*	15
COC(=O)c1cc(S(=O)(=O)NCC2CCN(C(=O)C(=O)c3cc4ccccc4o3)CC2)cs1	.	0	.	4	-19*
Oc1c(C(Nc2ccccn2)c2ccccn2)ccc2cccnc12 (stereo not given)	-1	.	.	9	-52
CC(C)CC(=O)NC(=S)NNC(=O)c1ccc([N+](=O)[O-])cc1	-13	.	29	.	.
COc1ccccc1NC(=O)NCCc1c[nH]c2ccccc12	-6	-6	13	-3	-22*
O=C(NCc1ccccc1)C(c1ccc(-c2ccccc2)cc1)n1c(=O)c(-c2cc3ccccc3[nH]2)nc2ccccc21 (stereo not given)	.	10*	.	.	2
SMILES	PvdQ inh	CFTR F508del cor	ARNT-TACC3 inh	ERAP1 HTS inh	Ecoli rRNA inh
Cc1nn(Cc2ccccc2Cl)c(C)c1C(=O)N1CCN(c2ccccc2)CC1	6	.	-6	-3	-27*
CC1(C)OC2OC(C(=O)N/N=C/c3cc(Br)ccc3O)C3OC(C)(C)OC3C2O1 (stereo not given)	6	.	60*	-5	-14
CCC1=Nc2cc(C(=O)NCC3CCCO3)ccc2Sc2ccc(Cl)cc21 (stereo not given)	-9	15*	-10	-3	-12
O=C(COc1ccccc1Br)Nc1ccc(S(=O)(=O)N2CCCC2)cc1	-7	-2	-5	-5	-23*
Cc1ccc(NC(=O)COC(=O)c2cccnc2Cl)cc1S(=O)(=O)N1CCOCC1	14	-2	8	-1	-25*
CO[C@H]1CN(C)C(=O)c2cc(NS(=O)(=O)c3ccc(C)cc3)ccc2OC[C@@H](C)N(C(=O)NC(C)C)C[C@H]1C	.	2	-2	3	0
CC(C)NC(=O)C1C(c2ccc(C(F)(F)F)cc2)=Nc2ccccc2N1C(=O)c1ccccc1 (stereo not given)	.	-3	.	0	0
COc1ccc(NC(=O)Nc2ccc3c(c2)CC(=O)N([C@@H](C)CO)C[C@H](C)[C@@H](CN(C)Cc2ccccc2)O3)cc1	.	2	-1	-2	-2
COc1ccc(-c2cnc3c(c2)C(=O)N([C@@H](C)CO)C[C@@H](C)[C@@H](CN(C)C(=O)Cc2cccnc2)O3)cc1	.	1	2	-6	-37
COc1ccc(-c2noc(CCC(=O)N3CCN(c4cccc(OC)c4)CC3)n2)cc1	5	1	2	.	-32*
N#CCn1c(C2CCCCC2)nc2ccccc2c1=O	35*	.	2	.	.
CCOc1ccccc1NC(=O)c1csc(C)c1C	-17	1	-16	1	-31*
CC(C)n1nnnc1C1c2ccccc2C(=O)N1CCc1ccccc1F (stereo not given)	.	1	.	.	17
COc1ccc(C2CC(=O)C(c3ccccc3)=CN2Cc2ccccc2)cc1 (stereo not given)	.	0	.	2	-19
Cc1ccc(S(=O)(=O)CNC(=S)c2ccc3ccccc3c2)cc1	7	2	4	0	-24*
NC(=O)CSc1nnc(-c2ccccn2)n1N	-18	-1	45*	.	7
Cc1cc(NCCCn2ccnc2)n2nc(-c3ccc(F)cc3)cc2n1	-7	1	12	1	-5
CNc1cncc(-c2cc(OC)ccc2OC)n1	.	2	.	-1	7
CCCNC(=O)C[C@H]1CC[C@H]2[C@H](COc3ccc(NC(=O)c4cscn4)cc3C(=O)N2C)O1	.	1	1	4	1
Cn1ccsc1=NC(=O)c1ccccc1OC(F)F	-13	1	-1	8	-6
COC(=O)c1ccc(COC(=O)[C@@H]2CC(O)CN2S(=O)(=O)c2ccccc2[N+](=O)[O-])cc1 (stereo not given in full)	-25	-3	-38	-3	-17*
COc1ccc2c3c([nH]c2c1)[C@H](CO)N(C(=O)CN(C)C)CC31CCN(C(=O)c2cccnc2)CC1	.	-1	.	5	4
CCN1CCN(C(c2ccc(C(F)(F)F)cc2)c2ccc3cccnc3c2O)CC1 (stereo not given)	-2	0	80*	2	-56

Source: PubChem
